The source of these data is PubChem BioAssay AID720569 (National Center for Advancing Translational Sciences (NCATS), 2013).

This is one part of the list. Inconclusive results are not listed. Calls of active or inactive are those of the source. Calls follow the shape of the dose curve; as a rule, active = well fitted inhibition curve with a large enough effect; inconclusive = small, poorly fitted or top-dose-only effect; inactive = no such curve, though single readings can be large or run the other way.
% is scaled to controls: 0 for no effect and ±100 for the full control effect; potency is read from the fitted curve at half-maximal effect.

The assay relates to pyruvate kinase (Trypanosoma brucei). The experiment in a line: qHTS of Trypanosoma Brucei Inhibitors: Confirmatory Assay for Cherry-picked Compounds. Also: nearly all actives have a fitted effect of over 70% in size. Particulars: recombinant TbPYK, Kinase-Glo ATP luminescence; series mostly up to 76.9 µM; activity change, negative = inhibition: at the top concentration. The text has this: Members of the Trypanosomatidae family of parasitic protozoans cause a spectrum of diseases throughout the tropical and subtropical world. Sleeping sickness, caused by two subspecies of Trypanosoma brucei, is endemic to areas of sub-Saharan Africa, while Chagas' disease, a manifestation of Trypanosoma cruzi infection, is prevalent throughout Central and South America. In addition, many species of Leishmania are responsible for a range of cutaneous and visceral diseases, causing ulcers, destructive lesions and kalaazar, a lethal infection of the viscera. These diseases cause severe public health and economic burdens on populations that are often already caught in a tragic cycle of poverty, poor nutrition and disease. Collectively, parasites of the trypanosomatid family infect 30 million people worldwide (~500 million live in endemic areas), and account for ~130K deaths annually. Existing treatments have developed little in the past 50 years, and suffer from toxicity, poor efficacy and resistance; the goal of this project is to develop lead drugs that will be suitable for entry into pre-clinical trials. […] Glycolysis in axenically cultured T. cruzi, representing the intracellular pathogenic stage, is also essential for these parasites. {Engel, 1987} This project aims to discover and optimize selective inhibitors of the glycolytic enzyme pyruvate kinase (PYK) from Trypanosoma brucei, the parasite that causes sleeping sickness. […] Trypanosomatid PYKs show significant differences from their human counterparts including only 47-50% sequence identity and different allosteric and activation properties.{Callens, 1992} To this end, a qHTS was done against the MLSMR to discover inhibitors. NIH Molecular Libraries Probe Production Network [MLPCN] NIH Chemical Genomics Center [NCGC] Grant: MH095452 PI Name: Malcolm Walkinshaw, University of Edinburgh
Two uL of TbPYK/substrate buffer (columns 1-3, 5-48) are dispensed into Greiner white solid bottom 1536-well assay plates; column 4 receives only TEA buffer as 0x TbPYK controls. Compounds are then transferred via Kalypsys pin tool equipped with 1536-pin array (10 nL slotted pins, V&P Scientific, San Diego, CA). Following addition of compound, 2 uL of ADP (130 uM final concentration, all columns) is added to initiate the reaction. The plates are then incubated at room temperature for 45 minutes. Kinase-Glo Plus reagent is added (3 uL) and plates incubated for 10 minutes, before being transferred to a ViewLux high-throughput CCD imager (PerkinElmer) wherein single end-point measurements of luminescence are acquired using a clear filter. All reagents are diluted in an assay buffer consisting of 50 mM TEA (pH 7.2), 100 mM KCl, 10 mM MgCl2, 0.05% BSA and 0.01% Tween-20. All screening operations will be performed on a fully integrated robotic system (Kalypsys, San Diego, CA) containing one RX-130 and two RX-90 anthropomorphic robotic arms (Staeubli, Duncan, SC). Library plates will be screened starting from the lowest and proceeding to the highest concentration. Vehicle-only plates, with DMSO being pin-transferred to columns 5-48, will be inserted uniformly at the beginning and the end of each library in order to monitor and record any shifts in the background, which can be affected by reagent dispensers or loss in enzyme activity over time. Screening data will be corrected, normalized, and concentration-effect relationships will be derived by using publicly-available curve fitting algorithms developed in-house (http://ncgc.nih.gov/pub/openhts).
For orientation: qHTS replaces the single test concentration by a dilution series.
For `CN(c1ccccc1)S(=O)(=O)c1cccc(NC(=O)Cc2ccc(Cl)cc2)c1`, the Potency was 6.31 µM (active).

`O=C(CN1CCN(c2ccc(O)cc2)CC1)Nc1cc(S(=O)(=O)N2CCOCC2)ccc1Cl`: the Potency is 14.1 µM (active).

Take `Cc1ccc(/C=C/C(=O)Nc2ccc([N+](=O)[O-])c(NC(=O)/C=C/c3ccc(C)o3)c2)o1`: the Potency was 17.8 µM (active).

With `COc1cc(C2CC(=O)N3CN(Cc4ccccc4)CSC3=C2C#N)ccc1OCc1ccccc1` (centres undefined), the Potency was 0.126 µM (active).

For `Cc1nonc1C(=O)N/N=C/c1ccc(O)cc1`, the Potency is 15.8 µM (active).

For `O=C(CSc1ccc(-c2ccco2)nn1)Nc1cccc(F)c1`, the Potency was 15.8 µM (active).

With `CC(=O)N1CC[n+]2c(-c3ccc([N+](=O)[O-])cc3)csc21`, the Potency is 1.78 µM (active).

As to `Cc1cc(C2=NNC(=Nc3ccc(S(=O)(=O)N4CCOCC4)cc3)SC2)c(C)n1CC1CCCO1` (centres undefined), the Potency was 11.2 µM (active).

Regarding `O=c1[nH]c2ccccc2n2c(-c3ccccc3)nnc12`, the Potency is 0.126 µM (active).

With `Cc1nc2ccc(S(=O)(=O)NCC(=O)O)cc2s1`, the Potency is 6.31 µM (active).

As to `COCCNC(=O)Nc1ccc2nc(-c3ccco3)c(-c3ccco3)nc2c1`, the Potency was 11.2 µM (active).

Turning to `O=C(CN1CCN(c2ccc(O)cc2)CC1)Nc1ccc(-c2ccccc2)cc1`, the Potency is 28.2 µM (active).

Turning to `O=C(Nc1ccc(S(=O)(=O)N2CCOCC2)cc1)c1ccc2ncsc2c1`, the Potency is 10 µM (active).

As to `Oc1c(CN2CCOCC2)ccc(CN2CCOCC2)c1O`, the Potency was 20 µM (active).

As for `Cc1cc(C#N)c(SCC(N)=O)nc1-c1ccc(F)cc1`, the Potency was 2.82 µM (active).

With `Cc1cccc(-n2c(N)c(C(=O)N3CCN(C)CC3)sc2=S)c1`, the Potency was 1 µM (active).

In the case of `COc1cccc(C(=O)Nc2ccc(N3CCCC3)cc2)c1`, the Potency was 20 µM (active).

Take `N#Cc1c(N2CCCCC2)nc(N)c2c(N)nc(SCC(=O)O)cc12`: the Potency is 31.6 µM (active).

`COC(=O)/C=C\C(=O)Nc1cccc([N+](=O)[O-])c1`: the “activity change, negative = inhibition” value is -92% (inactive).

Consider `Cc1c(C)c(C)c(S(=O)(=O)N2CCC3(CC2)OCCO3)c(C)c1C`, for which the “activity change, negative = inhibition” value is 5.05% (inactive).

As for `O=c1ccc2c(-c3ccccc3S(=O)(=O)O)c3ccc(O)c(O)c3oc-2c1O`, the Potency is 8.91 µM (active).

Turning to `CSc1c(SCc2ccccc2)cnn(Cc2ccccc2)c1=O`, the Potency is 17.8 µM (active).

On to `O=C(CCCCCn1c(=S)[nH]c2ccsc2c1=O)NC1CCCCC1`, for which the Potency is 14.1 µM (active).

For `COc1ccc(Cc2nnc(NS(=O)(=O)Cc3ccccc3)s2)cc1`, the “activity change, negative = inhibition” value is -17.7% (inactive).

Regarding `c1ccc(-c2nnc3n2NC(c2ccc4c(c2)OCO4)S3)cc1` (centres undefined), the Potency is 0.0708 µM (active).

Turning to `C=CCn1c(=S)[nH]c2scc(-c3ccco3)c2c1=O`, the Potency is 14.1 µM (active).

`Cc1ccc(C)c2c1cc(C)c1nnc(SCC(=O)Nc3cccc(C(=O)O)c3)n12`: the Potency is 2.24 µM (active).

For the molecule `NC(=O)c1c(Nc2nc3c(F)cccc3s2)sc2c1CCCC2`, the Potency was 4.47 µM (active).

As to `O=C1C=CC(=O)N1c1ccc(N2CCCCC2)cc1`, the Potency is 7.08 µM (active).
